# Reference: PubChem BioAssay
# Test system: not listed separately
# Assay: compounds binding Alexa647 anti-His antibody – biochemical, small-molecule microarray, 635 nm fluorescence, artefact control for SMM control protein annotation, primary screen (AID 1128);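 further: score merges feature fluorescence with signal-to-noise for each printed compound spot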
# Conditions: higher = more signal
row,SMILES,composite z-score
1,CCOC(=O)C1=C[C@@H](CC)N(S(=O)(=O)c2ccc(C)cc2)[C@H]1c1ccccc1,0.862
2,Cc1ccc(S[C@]2(C(=O)NCc3ccccc3)CC(=O)N(Cc3ccccc3)[C@@H]2c2ccc(CO)cc2)cc1,3.05
3,CC(C)c1ccc(NN2C(C(O)c3ccc(N(C)C)cc3)C=CC3C(=O)N(c4ccccc4)C(=O)C32)cc1 (stereo not drawn),0.435
4,CS(=O)(=O)CCOC(=O)C1=CC(c2ccc(CO)cc2)=CC(C2CC2)N(Cc2cc3c(cc2Br)OCO3)C=C1C(=O)OCCS(C)(=O)=O (stereo not drawn),1.92
5,O=C1O[C@@H](c2ccccc2)[C@@H](c2ccccc2)N2[C@@H](c3ccc(OCCO)cc3)[C@]3(C(=O)Nc4ccccc43)[C@@H](C(=O)Nc3nc4ccccc4s3)[C@H]12,2.11
6,CN(C)CCCCNC(=O)[C@H]1C[C@H]2C(=O)N[C@@H](Cc3ccccc3)C(=O)N2[C@H]1c1ccc(O)cc1,0.499
7,C=CCC(OC(C)=O)[C@@H]1[C@@H](N(Cc2ccc(-c3ccccc3)cc2)C(=O)Cc2ccc(F)cc2)c2cc(OCCCO)ccc2N1C(=O)c1ccc2ccccc2n1 (stereo partly drawn),-0.26
8,COC(=O)[C@@]1(Cc2ccccc2N=[N+]=[N-])COC(c2ccc(OCCCO)cc2)=N1,1.19

# Test system: Human papillomavirus type 1a E7 protein (residues 1-88)
# Assay: HPV1a E7 small-molecule binders, primary screen, biochemical, small-molecule microarray, residues 1-88, 635 nm (AID 1129)
# Conditions: small-molecule microarray binding, fluorescence 635 nm; higher = more signal
row,SMILES,composite z-score
1,CC(=O)Nc1cc(Br)ccc1C(=O)O,0.747
2,Cc1ccccc1C(O)C1C=CC2C(=O)N(C)C(=O)C2N1N1CCCCC1 (stereo not drawn),1.18
3,[N-]=[N+]=NCc1ccccc1[C@@H]1OC(c2ccc(OCCCO)cc2)=N[C@]1(Cc1ccccc1)C(=O)N1CCCCC1,1.2
4,COCC(=C=CC[C@H](O)c1ccc(OCCO)cc1)C[C@H](O)c1cc(Cl)cc(Cl)c1O,0.907
5,COC(=O)[C@@]1(Cc2ccc(OC)cc2)[C@H]2c3cc(C(=O)N4CCCC4)n(Cc4ccccn4)c3C[C@H]2CN1C(=O)c1ccccc1,1.26
6,COc1ccc([Si](C)(C)[C@@H]2[C@@H](CCn3cc([C@H](O)c4ccccc4)nn3)O[C@]3(C(=O)N(Cc4ccc(N5C(=O)c6cccc7cccc5c67)cc4)c4ccccc43)[C@H]2C)cc1,-0.412
7,O=C1O[C@@H](c2ccccc2)[C@@H](c2ccccc2)N2[C@@H](c3ccc(O)cc3)[C@]3(C(=O)Nc4ccc(C#CC5(O)CCCCCC5)cc43)[C@@H](C(=O)N3CCCCCCC3)[C@H]12,1.26
8,O=C1[C@]2(CO)C=C(Br)[C@@H](C[C@@H]2c2ccccc2)[C@@]12CO2,-0.769
9,COCCOC(=O)N1C(=O)[C@@]2(c3cc(C#CCCO)ccc31)[C@H](c1ccccc1OCCO)N1[C@H](c3ccccc3)[C@H](c3ccccc3)OC(=O)[C@H]1[C@@H]2C(=O)N1CCN(c2ncccn2)CC1,1.21
10,CC=CC(O)C1C=CC2C(=O)N(c3ccccc3)C(=O)C2N1Nc1ccc(C(C)C)cc1 (stereo not drawn),1.2
11,CC(c1ccccc1)C(O)C1C=CC2C(=O)NC(=O)C2N1Nc1ccccn1 (stereo not drawn),0.997
12,C=CCC(OC(C)=O)[C@@H]1[C@@H](N(Cc2ccc(-c3cccc(C(F)(F)F)c3)o2)C(=O)c2ccc(C)cc2)c2cc(OCCCO)ccc2N1C(=O)c1ccc(-c2ccccc2)cc1 (stereo partly drawn),-0.626
13,COc1ccc([Si](C)(C)[C@@H]2[C@@H](CC(=O)N3CCC[C@H]3CO)O[C@]3(C(=O)N(C)c4c(Br)cc(C)cc43)[C@H]2C)cc1,1.15
14,O=C1O[C@H](c2ccccc2)[C@H](c2ccccc2)N2[C@H]1[C@@H](C(=O)O)[C@]1(C(=O)Nc3ccc(C#CC4=CCCCC4)cc31)[C@H]2c1ccc(OCCO)cc1,1.24
15,CCCNC(=O)[C@@]1(c2ccc([N+](=O)[O-])cc2)CC(=O)N(CC23CC4CC(CC(C4)C2)C3)[C@@H]1c1ccc(CO)cc1,1.04
16,CC(C)C[C@@H]1NC(=O)[C@H]2C[C@@H](C(=O)NCCCCCCNC(=O)CS)[C@@H](c3cccc(OCCO)c3)N2C1=O,1.21
17,Cc1cc(C)c(C(O)C2C=CC3C(=O)N(C)C(=O)C3N2Nc2ccccc2)c(C)c1 (stereo not drawn),0.496
18,O=C1OCCC=C[C@H]2OC34C=CCN(Cc5ccccc5)C(=O)[C@H]3N(CCCO)C(=O)[C@@H]4C12 (stereo partly drawn),-1.17
19,COCCOC(=O)N1C(=O)[C@@]2(c3cc(C#CCC(C(=O)OC)C(=O)OC)ccc31)[C@H](c1ccc(O)cc1)N1[C@H](c3ccccc3)[C@H](c3ccccc3)OC(=O)[C@H]1[C@@H]2C(N)=O,1.23
20,COCCOC(=O)N1C(=O)[C@@]2(c3cc(C#CCC(C(=O)OC)C(=O)OC)ccc31)[C@H](c1ccccc1OCCO)N1[C@H](c3ccccc3)[C@H](c3ccccc3)OC(=O)[C@H]1[C@@H]2C(N)=O,1.19
